Measurements from the antibiotic and cytotoxicity screens of Wong et al. (2023).
In all, about 39,000 compounds went through this assay and about 1,500 (3.8%) were called active. Many of the other results were omitted from the sample, so actives are more common in it than they were.

Tested on: HSkMC (human skeletal muscle cells)
Test: cytotoxicity call (relative viability < 0.9)
Conditions: 10 µM

SMILES | cytotoxicity call
[N-]=[N+]=CC(=O)OCC(N)C(=O)O (stereo not drawn) | inactive
NC[C@@H](CC(=O)O)c1ccccc1 | inactive
CC12C(=O)OC(=O)C1(C)C1CCC2O1 (stereo not drawn) | inactive
CCC(=O)CCCCC[C@@H]1NC(=O)[C@H]2CCCCN2C(=O)[C@H]([C@@H](C)CC)NC(=O)[C@H](Cc2cn(OC)c3ccccc23)NC1=O | active
c1ccc2c(c1)sc1ccccc12 | active
NC(=O)c1ccc(N)nc1 | inactive
Nc1ccc(-c2ccc(N)cc2)cc1 | inactive
CN1C[C@@H](NC(=O)C2CC2)[C@H]2OCCC[C@H]21 | inactive
CCCCC[C@H]1C(=O)O[C@H](C)[C@H](NC(=O)c2cccc(NC=O)c2O)C(=O)O[C@@H](C)[C@@H]1OC(=O)CC(C)C | inactive
Cc1n[nH]c(=O)nc1N1CCN(C)CC1 | inactive
C[C@@]12C(=O)OC(=O)[C@]1(C)[C@H]1CC[C@@H]2O1 | active
Cl.Oc1noc2c1CCNC2 | inactive
CCCCCCCCCC(=O)O[C@@H]1[C@@H](C)[C@@]2(O)[C@@H](C=C(CO)C[C@]3(O)C(=O)C(C)=C[C@@H]23)[C@@H]2C(C)(C)[C@]12OC(=O)CCCCCCCCC | inactive
CN(C)C(=O)C(CCN1CCC(O)(c2ccc(Cl)cc2)CC1)(c1ccccc1)c1ccccc1.Cl | inactive
CCCCSP(=O)(SCCCC)SCCCC | inactive
COc1cc(C=O)cc(OC)c1OC | inactive
CC(=O)OC1C(=O)C2(C)C(O)CC3OCC3(OC(C)=O)C2C(OC(=O)c2ccccc2)C2(O)CC(O)C(C)=C1C2(C)C (stereo not drawn) | inactive
CO[C@H]1C[C@H](O[C@H]2CC[C@]3(C=O)[C@H]4CC[C@]5(C)[C@@H](C6=CC(=O)OC6)CC[C@]5(O)[C@@H]4CC[C@]3(O)C2)O[C@H](C)[C@H]1O | active
CC1(C)S[C@@H]2[C@H](N)C(=O)N2[C@H]1C(=O)O | inactive
COc1ccc(O)c(C(C)(C)C)c1 | inactive
CNC(=O)Oc1ccc2c(c1)C1(C)CCN(C)C1N2C.O=C(O)c1ccccc1O (stereo not drawn) | inactive
C[C@]12CC/C(=N\OCCN)C[C@@H]1C(=O)C[C@@H]1[C@@H]2CC[C@]2(C)C(=O)CC[C@@H]12 | active

SMILES | cytotoxicity call
O=S(=O)(O)O.Oc1cccc2cccnc12 | inactive
O=C(O)C=CCO | inactive
O=C(c1ccno1)N1C[C@@H]2CCN[C@@H]2C1 | inactive
COC1C(O)C(C)OC(OC2CCC3(C=O)C(CCC4C3CCC3(C)C(C5=CC(=O)OC5)CCC43O)C2)C1O (stereo not drawn) | active
N#CC[N+]12CCN(CC1)CC2 | inactive
C[C@H]1CN(C)[C@@H](C)C[C@@H]1n1[nH]c(=O)cc1N | inactive
CCOC(=O)c1c(CN2CCN(Cc3ccccc3)CC2)n(Cc2ccccc2)c2cc(Br)c(O)cc12 | active
CNC(=O)Oc1ccc2c(c1)C1(C)CCN(C)C1N2C.O=S(=O)(O)O (stereo not drawn) | inactive
CC(C)(C#N)O[C@@H]1O[C@H](CO)[C@@H](O)[C@H](O)[C@H]1O | inactive
C[N+](C)(C)CCCCCCCCCC[N+](C)(C)C.[Br-].[Br-] | inactive
COc1cccc(-c2ccc3c(CCN)c[nH]c3c2)c1 | inactive
N#C[C@]1(O)CN2CCC1CC2 | inactive
COC(=O)[C@]1(Cc2ccccc2CN=[N+]=[N-])N=C(c2ccc(OCCCO)cc2)O[C@@H]1c1ccccc1N=[N+]=[N-] | inactive
COC(=O)C[C@@H]1CC[C@H]2NC[C@@H](O)COC[C@@H]2O1 | inactive
C=C(C)[C@@H]1CCC(C)=C[C@H]1c1c(OC)cc(C)cc1OC | inactive
C[C@@H]1O[C@@H](O[C@H]2CC[C@]3(C=O)[C@H]4CC[C@]5(C)[C@@H](C6=CC(=O)OC6)CC[C@]5(O)[C@@H]4CC[C@]3(O)C2)[C@H](O)[C@H](O)[C@H]1O | active
C=CCN1C[C@H]2CN(C(C)C)C[C@H]2C1=O | inactive
COC(N)=O | inactive
Cc1nn[nH]n1 | inactive
NC1N[C@H]2CCCC[C@@H]2N1 | inactive
COC(=O)[C@@H](N)CCCNC(N)=N[N+](=O)[O-] | inactive
